From PubChem BioAssay
cytoskel mod: modifiers of cytoskeleton assembly. inhibition, % at 2 µM. 91,000 tested, 0.18% active. HUVEC TNFa F-actin phalloidin imaging, high content;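 active = inhibition above the batch mean plus 3 SD and confirmed as a hit by visual image inspection, cut at about 30% in these data, passing the limit was not always enough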
CYP2C9 act: CYP2C9 (human) activation; P11712; recombinant CYP2C9, luciferin-H conversion, luminescence; stronger effect = higher value; factor 1 = untreated enzyme, 0 = blocked; activation factor at 5 µM; 96,000 tested, 1.4% active; AID 1024;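 active = activation factor of 2 or more for CYP2C9 at a 5 µM dose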
Target sequence (P11712 whole entry, looked up): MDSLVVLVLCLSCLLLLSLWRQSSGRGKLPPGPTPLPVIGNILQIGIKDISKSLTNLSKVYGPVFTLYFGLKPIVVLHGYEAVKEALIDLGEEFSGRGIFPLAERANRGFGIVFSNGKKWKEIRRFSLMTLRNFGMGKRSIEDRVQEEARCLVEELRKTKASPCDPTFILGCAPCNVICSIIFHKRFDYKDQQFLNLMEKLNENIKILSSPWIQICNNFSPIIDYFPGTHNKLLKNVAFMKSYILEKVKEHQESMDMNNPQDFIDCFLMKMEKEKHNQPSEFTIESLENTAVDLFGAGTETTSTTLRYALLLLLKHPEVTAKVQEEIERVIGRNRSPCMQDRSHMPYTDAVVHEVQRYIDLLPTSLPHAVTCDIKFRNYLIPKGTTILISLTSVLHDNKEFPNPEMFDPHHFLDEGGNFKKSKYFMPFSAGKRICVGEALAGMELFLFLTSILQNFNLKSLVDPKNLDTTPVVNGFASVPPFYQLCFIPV
CYP2C9 inhib: human CYP2C9 inhibition; inhibition, % at 5 µM; P11712; CYP2C9 Supersomes, luciferin-H conversion, luminescence; 96,000 tested, 20% active;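 active = blocking of liver enzyme CYP2C9 beyond about 50% at 5 µM, limit read from the data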
CYP2C19 activ: cytochrome P450 2C19 (human) activation. activation factor at 5 µM. 96,000 tested, under 10 active. P33261. recombinant CYP2C19, luciferin-H EGE luminescence; stronger effect = higher value; 0 = fully inhibited enzyme, 1 = untreated enzyme;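 active = activation factor of at least 2 at 5 µM in the primary screen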
E-sel TNF inh: TNF alpha driven E-selectin expression inhibition. HUVEC TNFa-induced E-selectin immunofluorescence, high content. inhibition, % at 2 µM. 120,000 tested, 0.71% active. AID 1246;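 active = inhibition above the batch mean plus 3 SD, and confirmed as a hit on visual image review, cut at about 43% in these data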
CYP2C19 inhib: blocks human cytochrome P450 2C19; 96,000 tested, 21% active; CYP2C19 Supersomes, luciferin-H EGE luminescence, 30 min; P33261; inhibition, % at 5 µM; AID 778;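 active = CYP2C19 inhibition above a set limit at 5 µM in the primary screen, cut at about 50% in these data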
Hits are given with their value; - = inactive; . = no result shown. In the library only some 22% were active in any assay of this set; here they are far more common.

SMILES | cytoskel mod | CYP2C9 act | CYP2C9 inhib | CYP2C19 activ | E-sel TNF inh | CYP2C19 inhib
CCOc1ccc(NC(=O)CN(C2CCCCC2)S(C)(=O)=O)cc1 | - | - | - | - | - | -
COc1ccc(CCNC(=O)COc2ccc(-c3ccc(C)cc3)cc2)cc1OC | - | - | 74 | - | - | -
O=C(NCc1cccnc1)C1COc2ccccc2O1 (stereo not drawn) | - | - | - | - | - | -
Cc1ccccc1NC(=O)COC(=O)CCSc1ccccc1 | . | . | . | . | - | .
C=CCn1c(SCC(=O)NC(=O)NCc2ccco2)nc2sc(C)c(C)c2c1=O | - | - | - | - | . | -
COc1ccccc1N1CCN(C(=O)C2CCN(S(=O)(=O)c3ccc(F)cc3)CC2)CC1 | . | - | - | - | . | -
O=C(NCc1ccccn1)c1cccn1-c1ncc(C(F)(F)F)cc1Cl | . | . | . | . | - | .
CCC(C)[C@@H](C(=O)Nc1ccc2c(c1)OCO2)N1Cc2ccccc2C1=O (stereo partly drawn) | - | - | 51 | - | - | 69
O=C(Nc1ccc2ccccc2c1)c1cccnc1 | - | - | - | - | . | -
O=C(NNc1c(Cl)cc(Cl)cc1Cl)c1cccc([N+](=O)[O-])c1 | . | . | . | . | - | .
CCc1ccc(C(=O)CSc2n[nH]c(-c3ccncc3)n2)cc1 | - | - | 96.6 | - | - | 86.6
COc1ccc(S(=O)(=O)N2CCN(c3ccccc3OC)CC2)cc1OC | - | - | - | - | - | 80
c1ccc(-c2ccc(-c3nc(-c4ccccn4)no3)cc2)cc1 | - | - | - | - | - | -
CCC(c1nnnn1C(C)(C)C)N1CCN(c2cc(Cl)ccc2C)CC1 (stereo not drawn) | - | - | 79 | - | - | -
CN1C(=O)CC(C(=O)Nc2ccc(F)cc2)SC1=Nc1ccc2c(c1)OCO2 (stereo not drawn) | - | - | 99 | - | - | 58
Cc1nc(NC(=O)COc2ccccc2)sc1C(=O)Nc1ccccc1 | - | - | - | - | - | -
CC(C)(C)C(=O)N1CCC(O)(CS(=O)(=O)Cc2ccccc2Cl)CC1 | - | - | - | - | - | -
CCOc1ccc(N(CC(=O)NC2CCCC2)C(=O)CCCC(=O)Nc2ccccn2)cc1 | - | - | - | - | - | -
Fc1ccccc1NC(=S)NN(Cc1ccccc1)c1ccccc1 | - | - | 82 | - | - | 95
CC1CCN(C(=O)CSc2nnc(CNC(=O)COc3ccc(Cl)cc3)o2)CC1 | - | - | 57 | - | - | 67
O=C(c1ccccc1Oc1nnnn1-c1ccccc1)N1CCOCC1 | - | - | - | - | - | -
CC(=O)c1ccc(NC(=O)CSCC(=O)Nc2ccc3ccccc3c2)cc1 | - | - | 55 | - | - | -
Cc1ccc2oc(C(Cl)(Cl)Cl)cc(=O)c2c1 | - | - | - | - | - | 53
CC1CCN(S(=O)(=O)c2ccc(NC(=O)c3cccs3)cc2)CC1 | . | - | 96.3 | - | . | 84.5
Cc1cccc(NC(=S)NNC(=O)c2nn(C)cc2Cl)c1 | - | - | - | - | - | 60.9
SMILES | cytoskel mod | CYP2C9 act | CYP2C9 inhib | CYP2C19 activ | E-sel TNF inh | CYP2C19 inhib
CN(C)/C=C/C(=O)c1ccc(N2CCN(c3ncc(C(F)(F)F)cc3Cl)CC2)cc1 | - | - | - | - | - | -
O=C(Oc1ccccc1C(=O)Oc1ccccc1)c1cccnc1 | . | . | . | . | - | .
CCOc1cc(/C=N\NC(=O)c2ccc(NC(=O)C(C)(C)C)cc2)ccc1OC(=O)c1ccc(OC)cc1 | - | - | - | - | - | -
Cc1ccnc(SCCn2c(N3CCCCC3)nc3c2c(=O)[nH]c(=O)n3C)n1 | - | - | - | - | . | -
OCCNc1nc(N2CCN(Cc3ccccc3)CC2)nc2ccccc12 | - | - | 54 | - | - | -
CCOC(=O)C1=C(C)N(C)C(C)=C(C(=O)OCC)C1c1ccccn1 | - | - | 86 | - | - | 50
CCc1cc2c(N3CCCCC3)ncnc2s1 | - | - | 65 | - | - | 87
CCOC(=O)C1CCCN(CCC(=O)Nc2cc(C)cc(C)c2)C1 (stereo not drawn) | . | . | . | . | - | .
COc1ccccc1N1CCN(S(=O)(=O)c2cnc[nH]2)CC1 | - | - | 100 | - | . | 95
CCC(=O)Nc1nc(C)c(-c2csc(Nc3ccc(S(=O)(=O)Nc4cc(C)on4)cc3)n2)s1 | - | - | - | - | - | -
CC(C)c1ccccc1NC(=O)Cn1c(-c2ccccc2Cl)nc2ccccc21 | . | . | . | . | - | .
COc1ccccc1-c1nc2n(n1)C(c1cccs1)C(C(=O)Nc1cccnc1)=C(C)N2 (stereo not drawn) | - | - | - | - | - | -
CC1(C)Cc2c(c(N3CCOCC3)nc3snc(Br)c23)CO1 | - | - | 67.2 | - | - | -
COc1ccc2c(c1)c(=O)c(C(=O)c1ccc(C)cc1)cn2CC(=O)Nc1ccc(F)cc1 | . | . | . | . | - | .
COC(=O)c1[nH]c2ccccc2c1NC(=O)/C=C/c1ccc2c(c1)OCO2 | . | . | . | . | - | .
Cc1sc(NC(=O)c2ccccc2F)c(CN2CCCCC2C)c1C (stereo not drawn) | . | . | . | . | - | .
COC(=O)C1=C(N)Oc2cc(C)n(CCCn3ccnc3)c(=O)c2C1c1ccc(Cl)cc1 (stereo not drawn) | - | - | 97 | - | - | 99
CC(=O)Nc1ccc(NC(=O)CSC2=NCCS2)cc1 | - | - | 81.0 | - | - | 55.2
COc1ccc(S(=O)(=O)n2oc(=O)cc2-c2ccccc2)cc1 | - | - | - | - | - | -
Cn1nnc(-c2ccc(OCc3ccccc3F)cc2)n1 | - | - | - | - | - | 66
CCOc1ccc(N(CC(=O)Nc2ccc(C)cc2)S(=O)(=O)c2c(C)noc2C)cc1 | - | - | - | - | . | -
CC(C)NC(=O)CN(C(=O)CCC(=O)Nc1ccccn1)c1ccc(F)c(Cl)c1 | - | - | - | - | - | 66
COc1ccccc1-c1cc(C(=O)Nc2cccnc2)no1 | - | 2.1 | - | - | - | -
O=S1(=O)N=C(Nc2ccc(N3CCOCC3)cc2)c2ccccc21 | - | . | . | . | - | .
CCN(CC)c1ccc(C2C(C(=O)Nc3ccccn3)=C(C)NC3=C2C(=O)CC(C)(C)C3)cc1 (stereo not drawn) | - | - | 94 | - | - | -
SMILES | cytoskel mod | CYP2C9 act | CYP2C9 inhib | CYP2C19 activ | E-sel TNF inh | CYP2C19 inhib
Cc1ccc(S(=O)(=O)NCCc2nnc3ccc(NCCCOC(C)C)nn23)cc1 | . | . | . | . | - | .
COc1cccc2cc(C(=O)N3CCC(C)CC3)c(=O)oc12 | - | 2.9 | - | - | - | -
O=C(CC(c1ccccc1)C1CCCCC1=O)c1ccco1 (stereo not drawn) | - | . | . | . | - | .
Cc1ccc2nc(NCc3ccccc3)[nH]c2c1 | - | - | - | - | . | 88.5
CCc1cc(=O)oc2cc(C)cc(OC(=O)c3ccco3)c12 | - | - | - | - | - | 66.3
COc1ccc(C)cc1S(=O)(=O)N1CCN(S(=O)(=O)c2cc(C)ccc2OC)CC1 | - | - | 86.9 | - | - | 75.4
CCN(CC)S(=O)(=O)c1ccc(C(=O)NCc2cccs2)cc1 | - | - | 53 | - | - | -
Cc1nc(NC(=O)c2ccccc2)sc1-c1csc(N)n1 | - | - | 54.4 | - | . | -
O=C(Nc1nc(-c2ccccc2)cs1)c1cccc([N+](=O)[O-])c1 | - | - | - | - | - | -
COc1ccc(-c2c(C#N)c(N)nc3c2c(=O)n(C)c(=O)n3C)cc1 | - | . | . | . | - | .
O=C(NCc1ccccn1)Nc1ccc2c(c1)OCO2 | - | - | - | - | - | -
O=C1CC(c2ccccc2)N1c1ccccc1 (stereo not drawn) | . | - | - | - | - | -
CCN(CC(=O)NCCc1ccc(S(N)(=O)=O)cc1)Cc1nc2ccccc2c(=O)[nH]1 | - | - | 66 | - | - | -
